PubChem BioAssay (Tox21)
Records with an inconclusive call do not appear. The source made the active and inactive calls. Unless noted, calls follow the shape of the full dose curve. Non-standard residues stand in square brackets, D forms with d. Residues, ends and D or L forms follow the SMILES beside them. *: point of attachment. Sta = CC(C)C[C@H](N)[C@@H](O)CC(=O)O; Isovaleryl = CC(C)CC(=O)*

Tests used:
[1] = qHTS assay to identify small molecule agonists of the peroxisome proliferator-activated receptor delta (PPARd) signaling pathway - cell viability counter screen (AID 743211; active = well fitted curve in the direction sought with a large enough effect in the repeat runs; an effect the other way counts as inactive or inconclusive; also: % is scaled to controls: 0 for no effect and ±100 for the full control effect; nearly all actives have a fitted effect of over 55% in size)
Summary of the method: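 Counter screen for cytotoxicity run in parallel with the PPARd reporter screen. Beta-lactamase reporter HEK293H cells exposed to compounds 17 h; ATP-based CellTiter-Glo luminescence quantified viability.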

[2] = qHTS assay to identify small molecule antagonists of the peroxisome proliferator-activated receptor delta (PPARd) signaling pathway - cell viability counter screen (AID 743213; active = well fitted curve in the direction sought with a large enough effect in the repeat runs; an effect the other way counts as inactive or inconclusive; also: % is scaled to controls: 0 for no effect and ±100 for the full control effect; nearly all actives have a fitted effect of over 50% in size)
Summary of the method: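 Viability counter-screen, qHTS format: PPARd-bla HEK293H, L165041 300 nM final, 17 h compound exposure at 37 C, CellTiter-Glo luminescence after 30 min RT.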

[3] = qHTS assay to identify small molecule agonists of the farnesoid-X-receptor (FXR) signaling pathway - cell viability counter screen (AID 743218; active = well fitted curve in the direction sought with a large enough effect in the repeat runs; an effect the other way counts as inactive or inconclusive; also: % is scaled to controls: 0 for no effect and ±100 for the full control effect; nearly all actives have a fitted effect of over 45% in size)
Summary of the method: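 In GeneBLAzer FXR-UAS-bla HEK 293T cells, compounds act for 16 h at 37 C. Cell viability is then scored in the reporter wells by CellTiter-Glo, 30 min at RT, luminescence.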

[4] = qHTS assay to identify small molecule antagonists of the farnesoid-X-receptor (FXR) signaling pathway - cell viability counter screen (AID 743221; active = well fitted cell-killing curve with a large enough effect in the repeat runs, not every such curve was filed as active; also: % is scaled to controls: 0 for no effect and ±100 for the full control effect; nearly all actives have a fitted effect of over 50% in size)
Summary of the method: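 Multiplexed counter screen: viability of FXR-bla HEK 293T cells under agonist stimulation by chenodeoxycholic acid (50 uM, final) and test compound for 16 h at 37 C, measured by CellTiter-Glo luminescence in the reporter wells.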

[5] = qHTS assay to identify small molecule agonists of the NFkB signaling pathway - cell viability counter screen (AID 1159515); also: series mostly up to about 61 µM; % is scaled to controls: 0 for no effect and ±100 for the full control effect; nearly all actives have a fitted effect of over 55% in size
Summary of the method: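 Viability in NFkB-bla ME-180 cells was measured by CellTiter-Glo luminescence, 30 min room temperature, in wells already treated 5 hr with compounds and read for reporter FRET.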

[6] = qHTS assay to identify small molecule agonists of the endoplasmic reticulum stress response signaling pathway (AID 1159516; active = well fitted activation curve with a large enough effect in the signal ratio in the repeat runs, not every such curve was filed as active; the % refers to the signal ratio; also: % is scaled to controls: 0 for no effect and ±100 for the full control effect)
Summary of the method: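 ER stress element reporter (bla) in HeLa. 1,500 cells/well, overnight attachment; 5 hr compound; 2 hr RT substrate; dual-emission fluorescence.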

[7] = qHTS assay to identify small molecule agonists of the endoplasmic reticulum stress response signaling pathway - cell viability counter screen (AID 1159517);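 also: HeLa cells carrying an ER stress response element beta-lactamase reporter; series mostly up to about 61 µM; % is scaled to controls: 0 for no effect and ±100 for the full control effect; nearly all actives have a fitted effect of over 50% in size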
Summary of the method: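 Counter-screen wells were identical to the reporter wells. Cells were plated at 1,500 per well and dosed for 5 hr, then read for luminescence 30 min after CellTiter-Glo addition.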

[8] = qHTS assay to identify small molecule antagonists of the retinoid-related orphan receptor gamma (ROR-gamma) signaling pathway - cell viability counter screen (AID 1159520; active = well fitted curve in the direction sought with a large enough effect in the repeat runs; an effect the other way counts as inactive or inconclusive; also: % is scaled to controls: 0 for no effect and ±100 for the full control effect; nearly all actives have a fitted effect of over 50% in size)
Summary of the method: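 Tet-on ROR gamma CHO cells were given compounds for 2 hr, then doxycycline hyclate at 1 uM final, and incubated 16 hr at 37 C. Viability was measured as ATP content by CellTiter-Glo luminescence.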

[9] = molecular target: Nuclear receptor ROR-gamma (Homo sapiens) (UniProt P51449); test: qHTS assay to identify small molecule antagonists of the retinoid-related orphan receptor gamma (ROR-gamma) signaling pathway (AID 1159521; active = well fitted curve in the direction sought with a large enough effect in the repeat runs; an effect the other way counts as inactive or inconclusive)
Summary of the method: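 Cells were plated, rested 4 h at 37 C, exposed to compounds for 2 h, then given 1 uM final doxycycline hyclate to induce RORγ expression. After 16 h, ONE-Glo luminescence from the ROR response element reporter was measured.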

[10] = qHTS assay to identify small molecule agonists of the AP-1 signaling pathway - cell viability counter screen (AID 1159525); also: nearly all actives have a fitted effect of over 55% in size
Summary of the method: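 AP-1-bla ME-180 cells in Opti-MEM with 0.5% dialyzed FBS, compound exposure 5 h at 37 C in 15-point titration. Viability read in the same wells as ATP content by CellTiter-Glo luminescence, normalised to tetra-n-octylammonium bromide and DMSO controls.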

[11] = qHTS assay to identify small molecule agonists of the AP-1 signaling pathway (AID 1159526); also: % is scaled to controls: 0 for no effect and ±100 for the full control effect
[12] = molecular target: Retinoic acid receptor RXR-alpha (Homo sapiens) (UniProt P19793); test: qHTS assay to identify small molecule agonists of the RXR signaling pathway (AID 1159527); also: nearly all actives have a fitted effect of over 35% in size; also: potency is read from the fitted curve at half-maximal effect
Summary of the method: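 Cells plated at 2,000/well, rested 5 hr at 37 C, pin-dosed with DMSO compound solutions, incubated 16 hr, then loaded with B/G FRET substrate for 2 hr at RT before dual-emission fluorescence reading.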

[13] = molecular target: Peroxisome proliferator-activated receptor delta (Homo sapiens) (UniProt Q03181); test: qHTS assay to identify small molecule agonists of the peroxisome proliferator-activated receptor delta (PPARd) signaling pathway (AID 743212); also: % is scaled to controls: 0 for no effect and ±100 for the full control effect
Summary of the method: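 Quantitative high-throughput agonist screen in a HEK293H beta-lactamase reporter line under UAS control. Compounds in DMSO, at 37 C. Fluorescence read after 2 h with FRET substrate at room temperature.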

[14] = molecular target: Peroxisome proliferator-activated receptor delta (Homo sapiens) (UniProt Q03181); test: qHTS assay to identify small molecule antagonists of the peroxisome proliferator-activated receptor delta (PPARd) signaling pathway (AID 743215; active = well fitted inhibition curve with a large enough effect in the signal ratio in the repeat runs, not every such curve was filed as active; the % refers to the signal ratio;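 also: cells stimulated with agonist L165041 at 300 nM final during compound exposure; series mostly up to about 62 µM; % is scaled to controls: 0 for no effect and ±100 for the full control effect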)
Summary of the method: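 Antagonist-mode beta-lactamase reporter screen: HEK293H cells with UAS-bla under PPARd control, stimulated by 300 nM L165041 (final) alongside test compound for 17 h at 37 C, then FRET fluorescence after 2 h substrate incubation.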

[15] = molecular target: Vitamin D3 receptor (Homo sapiens) (UniProt P11473); test: qHTS assay to identify small molecule agonists of the vitamin D receptor (VDR) signaling pathway (AID 743222); also: % is scaled to controls: 0 for no effect and ±100 for the full control effect
Summary of the method: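 Agonist activity measured in VDR-bla reporter cells. Exposure 16 h, 37C, 5% CO2; detection by B/G FRET substrate, 2 h RT.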

[16] = molecular target: Vitamin D3 receptor (Homo sapiens) (UniProt P11473); test: qHTS assay to identify small molecule antagonists of the vitamin D receptor (VDR) signaling pathway (AID 743223; active = well fitted inhibition curve with a large enough effect in the signal ratio in the repeat runs, not every such curve was filed as active; the % refers to the signal ratio; also: % is scaled to controls: 0 for no effect and ±100 for the full control effect)
Summary of the method: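 Cells carrying a VDR-driven beta-lactamase reporter (VDR-bla) were co-treated with compound and 3 nM final 1alpha,25-dihydroxyvitamin D3 for 16 h at 37C; reporter activity was measured as FRET substrate fluorescence after 2 h at room temperature.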

[17] = qHTS assay to identify small molecule antagonists of the vitamin D receptor (VDR) signaling pathway - cell viability counter screen (AID 743225; active = well fitted curve in the direction sought with a large enough effect in the repeat runs; an effect the other way counts as inactive or inconclusive)
Summary of the method: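 HEK293T VDR-bla; cpd + 1a,25-(OH)2D3 3 nM final, 16 h 37C/5% CO2; B/G FRET substrate 2 h RT; then CellTiter-Glo 30 min RT, luminescence.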

[18] = qHTS assay to identify small molecule agonists of the vitamin D receptor (VDR) signaling pathway - cell viability counter screen (AID 743224; active = well fitted curve in the direction sought with a large enough effect in the repeat runs; an effect the other way counts as inactive or inconclusive)
Summary of the method: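 VDR-bla cell line, quantitative HTS format; 16 h compound incubation (37C, 5% CO2); ATP-based CellTiter-Glo luminescence measured in the reporter assay wells.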

[19] = molecular target: Bile acid receptor (Homo sapiens) (UniProt Q96RI1); test: qHTS assay to identify small molecule antagonists of the farnesoid-X-receptor (FXR) signaling pathway (AID 743217; active = well fitted inhibition curve with a large enough effect in the signal ratio in the repeat runs, not every such curve was filed as active; the % refers to the signal ratio; also: % is scaled to controls: 0 for no effect and ±100 for the full control effect)
Summary of the method: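 Beta-lactamase reporter under UAS control in HEK 293T cells; compound exposure 16 h at 37 °C in the presence of chenodeoxycholic acid (50 uM final); signal from B/G FRET substrate after 2 h at room temperature.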

[20] = molecular target: Bile acid receptor (Homo sapiens) (UniProt Q96RI1); test: qHTS assay to identify small molecule agonists of the farnesoid-X-receptor (FXR) signaling pathway (AID 743220; active = well fitted activation curve with a large enough effect in the signal ratio in the repeat runs, not every such curve was filed as active; the % refers to the signal ratio; also: % is scaled to controls: 0 for no effect and ±100 for the full control effect)
Summary of the method: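 Beta-lactamase reporter under UAS control in GeneBLAzer FXR HEK 293T cells (5000/well) measured with LiveBLAzer FRET substrate after 2 h at room temperature. Compound exposure lasted 16 h at 37C.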

Sequence of Bile acid receptor (Homo sapiens) (Q96RI1 whole entry, looked up): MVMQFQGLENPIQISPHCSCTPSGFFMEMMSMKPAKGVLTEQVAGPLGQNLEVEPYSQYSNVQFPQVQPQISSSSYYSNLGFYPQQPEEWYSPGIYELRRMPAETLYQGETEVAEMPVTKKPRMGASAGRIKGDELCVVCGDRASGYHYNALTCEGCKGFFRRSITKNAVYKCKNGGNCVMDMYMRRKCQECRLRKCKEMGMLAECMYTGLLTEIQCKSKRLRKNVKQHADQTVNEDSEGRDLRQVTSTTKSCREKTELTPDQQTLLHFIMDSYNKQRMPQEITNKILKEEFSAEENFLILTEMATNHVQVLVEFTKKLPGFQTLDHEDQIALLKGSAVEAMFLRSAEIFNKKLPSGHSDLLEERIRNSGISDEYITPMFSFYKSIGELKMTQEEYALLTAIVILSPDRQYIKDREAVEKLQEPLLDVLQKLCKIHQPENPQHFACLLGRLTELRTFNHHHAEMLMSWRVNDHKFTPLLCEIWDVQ
Sequence of Peroxisome proliferator-activated receptor delta (Homo sapiens) (Q03181 whole entry, looked up): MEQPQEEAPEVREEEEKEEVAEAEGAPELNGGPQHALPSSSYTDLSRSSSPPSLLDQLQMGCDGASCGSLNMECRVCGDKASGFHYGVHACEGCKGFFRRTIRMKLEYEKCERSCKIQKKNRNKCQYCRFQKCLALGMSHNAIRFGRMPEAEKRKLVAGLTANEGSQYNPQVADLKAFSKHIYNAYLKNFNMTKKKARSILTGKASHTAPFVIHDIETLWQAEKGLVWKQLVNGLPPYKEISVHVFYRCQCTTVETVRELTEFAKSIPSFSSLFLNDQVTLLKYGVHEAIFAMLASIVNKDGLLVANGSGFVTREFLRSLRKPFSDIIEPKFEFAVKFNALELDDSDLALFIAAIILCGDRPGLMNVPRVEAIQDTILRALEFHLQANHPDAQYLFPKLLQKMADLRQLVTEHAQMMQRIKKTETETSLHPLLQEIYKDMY
Sequence of Retinoic acid receptor RXR-alpha (Homo sapiens) (P19793 whole entry, looked up): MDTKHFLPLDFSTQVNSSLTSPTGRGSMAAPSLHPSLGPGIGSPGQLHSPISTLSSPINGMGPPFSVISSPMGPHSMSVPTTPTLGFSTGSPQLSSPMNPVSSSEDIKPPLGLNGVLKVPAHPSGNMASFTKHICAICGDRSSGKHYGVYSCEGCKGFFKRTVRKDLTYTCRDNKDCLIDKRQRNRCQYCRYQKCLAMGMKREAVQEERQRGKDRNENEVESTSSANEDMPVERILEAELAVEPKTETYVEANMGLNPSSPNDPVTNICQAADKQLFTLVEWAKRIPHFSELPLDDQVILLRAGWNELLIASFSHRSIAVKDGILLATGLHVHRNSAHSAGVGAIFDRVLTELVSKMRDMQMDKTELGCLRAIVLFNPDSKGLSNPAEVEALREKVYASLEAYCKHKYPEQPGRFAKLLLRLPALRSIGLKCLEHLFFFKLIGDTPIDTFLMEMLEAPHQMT
Sequence of Vitamin D3 receptor (Homo sapiens) (P11473 whole entry, looked up): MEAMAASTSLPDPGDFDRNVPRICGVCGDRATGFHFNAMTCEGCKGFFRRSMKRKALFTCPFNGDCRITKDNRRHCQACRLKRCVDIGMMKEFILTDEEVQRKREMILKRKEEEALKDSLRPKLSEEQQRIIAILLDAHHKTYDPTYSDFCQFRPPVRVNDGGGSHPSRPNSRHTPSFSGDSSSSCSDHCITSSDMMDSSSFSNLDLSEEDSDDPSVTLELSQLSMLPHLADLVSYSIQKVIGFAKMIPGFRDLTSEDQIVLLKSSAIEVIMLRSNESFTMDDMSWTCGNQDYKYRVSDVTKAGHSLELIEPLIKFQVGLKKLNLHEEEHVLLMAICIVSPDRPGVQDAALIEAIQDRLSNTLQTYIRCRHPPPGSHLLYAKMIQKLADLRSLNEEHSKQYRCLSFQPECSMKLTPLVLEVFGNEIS

COCCCOc1cc(C[C@@H](C[C@H](N)[C@@H](O)C[C@H](C(=O)NCC(C)(C)C(N)=O)C(C)C)C(C)C)ccc1OC
inactive: outcome [1] | outcome [2] | outcome [3] | outcome [4] | outcome [5] | Potency [6] | outcome [7] | outcome [8] | outcome [9] | outcome [10] | Potency [11] | Potency [12]

CCCCCC(CC)OC(=O)CCCOc1ccc(Cl)cc1Cl (stereo unspecified)
active: Potency [12] 4.35 µM
inactive: outcome [13] | outcome [2] | outcome [14] | outcome [3] | outcome [4] | outcome [15] | outcome [16] | outcome [17] | outcome [5] | Potency [6] | outcome [7] | outcome [8] | outcome [9] | outcome [10] | Potency [11]

O=C(O)CCCCCCCCCC(=O)O
inactive: outcome [13] | outcome [2] | outcome [14] | outcome [3] | outcome [4] | outcome [15] | outcome [16] | outcome [18] | outcome [17] | outcome [5] | Potency [6] | outcome [7] | outcome [8] | outcome [9] | outcome [10] | Potency [11] | Potency [12]

CC(CC(=O)Cl)CC(C)(C)C (stereo unspecified)
inactive: outcome [1] | outcome [2] | outcome [3] | outcome [4] | outcome [15] | outcome [5] | Potency [6] | outcome [7] | outcome [8] | outcome [9] | outcome [10] | Potency [11] | Potency [12]

CC(=O)OC/C=C(/C)CCC=C(C)C
inactive: outcome [13] | outcome [2] | outcome [14] | outcome [3] | outcome [4] | outcome [18] | outcome [17] | outcome [5] | Potency [6] | outcome [7] | outcome [8] | outcome [9] | outcome [10] | Potency [11] | Potency [12]

C=CCCCCCCCCCCCCCC
inactive: outcome [13] | outcome [2] | outcome [14] | outcome [3] | outcome [4] | outcome [15] | outcome [16] | outcome [18] | outcome [17] | outcome [5] | Potency [6] | outcome [7] | activity, negative = cytotoxicity [8] 0.624% [at 19 µM] | activity change, negative = inhibition [9] -3.67% [at 19 µM] | viability change, negative = cytotoxic [10] 0.684% [at 15.8 µM] | activation [11] -3.84% [at 15.8 µM] | activation [12] -0.752% [at 15.8 µM]

O=C(O)Cc1ccccc1Oc1ccc(Cl)cc1Cl
inactive: outcome [1] | outcome [2] | outcome [19] | outcome [3] | outcome [20] | outcome [4] | outcome [5] | Potency [6] | outcome [7] | outcome [8] | outcome [9] | outcome [10] | Potency [11] | Potency [12]

CC(C)CC(=O)N[C@H](C(=O)N[C@H](C(=O)N[C@@H](CC(C)C)[C@@H](O)CC(=O)N[C@@H](C)C(=O)N[C@@H](CC(C)C)[C@@H](O)CC(=O)O)C(C)C)C(C)C (Isovaleryl-VV[Sta]A[Sta]-OH)
inactive: outcome [13] | outcome [2] | outcome [14] | outcome [3] | outcome [4] | outcome [16] | outcome [17] | outcome [5] | Potency [6] | outcome [7] | outcome [8] | outcome [9] | Potency [11] | Potency [12]

CCCCC(O)/C=C(C)/C=C/C=C/C(=O)N1CCCC1=O (stereo unspecified)
inactive: outcome [1] | outcome [13] | outcome [2] | outcome [14] | outcome [19] | outcome [3] | outcome [20] | outcome [4] | outcome [15] | outcome [16] | outcome [18] | outcome [5] | Potency [6] | outcome [7] | outcome [9] | outcome [10] | Potency [11] | Potency [12]

Cc1nnc(C(=O)NC(C)(C)c2nc(C(=O)NCc3ccc(F)cc3)c(O)c(=O)n2C)o1
inactive: outcome [13] | outcome [3] | outcome [4] | outcome [16] | outcome [18] | outcome [17] | outcome [5] | Potency [6] | outcome [7] | outcome [8] | outcome [9] | outcome [10] | Potency [11] | Potency [12]

CCCC(C)C(O)CC (stereo unspecified)
inactive: outcome [1] | outcome [2] | outcome [19] | outcome [3] | outcome [20] | outcome [4] | outcome [15] | outcome [18] | outcome [17] | outcome [5] | Potency [6] | outcome [7] | outcome [9] | outcome [10] | Potency [11] | Potency [12]

COC(=O)/C=C(\C)CCC=C(C)C
inactive: outcome [1] | outcome [13] | outcome [2] | outcome [14] | outcome [3] | outcome [4] | outcome [15] | outcome [16] | outcome [5] | Potency [6] | outcome [7] | outcome [9] | outcome [10] | Potency [11] | Potency [12]

CC(C)c1cc(C(C)C)cc(C(C)C)c1
inactive: outcome [1] | outcome [13] | outcome [2] | outcome [14] | outcome [3] | outcome [4] | outcome [15] | outcome [16] | outcome [5] | Potency [6] | outcome [7] | outcome [8] | outcome [9] | Potency [11]
active: Potency [12] 15.5 µM
